PubChem BioAssay (NCATS)
Results filed as inconclusive are left out. Activity calls are given as the source filed them. Calls come from the whole dose curve.

Target: Nucleoprotein (Lymphocytic choriomeningitis virus (strain Armstrong)) (UniProt P09992)
Assay: qHTS for Inhibitors of the Functional Ribonucleoprotein Complex (vRNP) of Lymphocytic Choriomeningitis Arenaviruses (LCMV): LCMV Primary Screen - GLuc reporter signal (AID 1347086); note: nearly all actives have a fitted effect of over 70% in size
Settings: LCMV minigenome vRNP cell assay, Gaussia luciferase reporter; series mostly up to 57.5 µM; activity change, negative = inhibition: at the top concentration
% is set by controls: 0 for no effect and ±100 for the full control effect; potency is the fitted concentration of half-maximal effect.

Nucleoprotein (Lymphocytic choriomeningitis virus (strain Armstrong)), sequence (P09992 whole entry, looked up): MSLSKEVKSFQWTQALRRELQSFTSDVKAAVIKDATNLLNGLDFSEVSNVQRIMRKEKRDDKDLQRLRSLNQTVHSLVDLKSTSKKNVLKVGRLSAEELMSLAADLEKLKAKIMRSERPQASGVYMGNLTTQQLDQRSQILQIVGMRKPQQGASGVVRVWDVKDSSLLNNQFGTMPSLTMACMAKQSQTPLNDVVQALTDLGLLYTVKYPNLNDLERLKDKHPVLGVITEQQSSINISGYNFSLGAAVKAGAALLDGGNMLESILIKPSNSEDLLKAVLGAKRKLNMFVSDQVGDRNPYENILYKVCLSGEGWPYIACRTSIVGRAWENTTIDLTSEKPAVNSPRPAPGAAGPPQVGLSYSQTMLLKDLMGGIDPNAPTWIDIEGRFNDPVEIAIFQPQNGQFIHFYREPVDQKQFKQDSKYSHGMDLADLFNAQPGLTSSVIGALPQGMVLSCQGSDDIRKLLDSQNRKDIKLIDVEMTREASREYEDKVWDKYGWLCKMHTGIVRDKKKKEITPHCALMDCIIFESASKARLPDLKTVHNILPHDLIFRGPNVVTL

| Compound | activity change, negative = inhibition | Potency |
| --- | --- | --- |
| CC(=O)[C@H]1CC[C@H]2[C@@H]3CCC4=CC(=O)CC[C@]4(C)[C@H]3CC[C@]12C | -37.4% (inactive) |  |
| O=C1CCCC(=O)C1C(=O)c1ccc(C(F)(F)F)cc1[N+](=O)[O-] | 7.41% (inactive) |  |
| Cc1ccc(NC(=O)C2(c3ccc4c(c3)OC(F)(F)O4)CC2)nc1-c1cccc(C(=O)O)c1 |  | 0.0217 µM (active) |
| O=C1c2c(O)cccc2[C@@H]([C@@H]2O[C@H](CO)[C@@H](O)[C@H](O)[C@H]2O)c2cc(CO)cc(O)c21 | -13.3% (inactive) |  |
| CN1C2CCC1CC(OC(=O)C1CCC(C(=O)OC3CC4CCC(C3)N4C)(c3ccccc3)c3ccccc31)C2 (centres undefined) | -19% (inactive) |  |
| Cc1c(-c2ccc(O)cc2)n(Cc2ccc(OCCN3CCCCCC3)cc2)c2ccc(O)cc12 | 10.8% (inactive) |  |
| Clc1ccc2c(c1)N=C(N1CCNCC1)c1ccccc1N2 | -30.7% (inactive) |  |
| N[C@@H](CC(=O)N1CCn2c(nnc2C(F)(F)F)C1)Cc1cc(F)c(F)cc1F | 35.2% (inactive) |  |
| C=C1C(=O)[C@@]23C(CC[C@@H]1[C@H]2O)[C@@]12CO[C@]3(O)[C@@H](O)[C@@H]1C(C)(C)CC[C@@H]2O (some centres undefined) |  | 1.22 µM (active) |
| CCCNS(=O)(=O)Nc1ncnc(OCCOc2ncc(Br)cn2)c1-c1ccc(Br)cc1 | -6.11% (inactive) |  |
| Cc1ccccc1O | 22.2% (inactive) |  |
| COc1ccc(-n2nc(C(N)=O)c3c2C(=O)N(c2ccc(N4CCCCC4=O)cc2)CC3)cc1 | -2.7% (inactive) |  |
| CC(O)[C@H]1CC[C@H]2[C@@H]3CC[C@@H]4C[C@@H](O)CC[C@]4(C)[C@H]3CC[C@]12C (some centres undefined) | 6.64% (inactive) |  |
| CC(C)C(=O)Oc1ccc(CO)cc1[C@H](CCN(C(C)C)C(C)C)c1ccccc1 | -5.1% (inactive) |  |
